Records with an inconclusive call do not appear. Unmarked numbers belong to inactive results. Active and inactive are the calls of the source. Calls come from the whole dose curve; as a rule, active = well fitted activation curve with a large enough effect in the repeat runs; inconclusive = weak or mixed curves; inactive = no such curve, though single readings can be large or run the other way.
Target: Nuclear receptor subfamily 1 group I member 2 (Homo sapiens) (UniProt O75469)
Experiment: Human pregnane X receptor (PXR) small molecule agonists, qHTS assay (AID 1346982); note: nearly all actives have a fitted effect of over 35% in size
Conditions: PXR-Luc HepG2, CYP3A4 luciferase reporter, 24 h; series mostly up to 92.4 µM; activation: at the top concentration
Excerpt: National Center for Advancing Translational Sciences [NCATS]
NIH Chemical Genomics Center [NCGC]
U.S. Environmental Protection Agency [EPA]
National Institutes of Environmental Health Sciences [NIEHS]
National Toxicology Program [NTP]
The human pregnane X receptor (hPXR) regulates the expression of several drug metabolizing enzymes and induction of these proteins is a major mechanism for developing drug resistance in cancer. One such key enzyme catalyzing the drug metabolism is cytochrome P450 3A4 (CYP3A4). Changes in CYP3A4 expression affect drug metabolism, thereby reducing the therapeutic efficacy and altering toxicological response to a drug and which finally causes adverse drug interaction. To screen Tox21 libraries for compounds that activate hPXR-mediated CYP3A4 gene expression, PXR-Luc HepG2 cells were used.
PXR-Luc HepG2 cells were dispensed at 2,000 per well in 5uL of assay medium containing 5% charcoal-stripped FBS into white solid bottom 1536-well plates (Corning Life Sciences, Corning, NY) using a Multidrop Combi (Thermo Scientific, Waltham, MA) dispenser. The assay plates were incubated at 37 C and 5% CO2 for 5hr, and then 23nL of compounds dissolved in DMSO and positive control were transferred using a Pintool station (Wako, San Diego, CA). The assay plates were incubated at 37C and 5% CO2 for 24hr. For luciferase read, 4uL of ONE-Glo reagent (Promega Corporation, Madison, WI) was added to each well of the assay plates using Flying Reagent Dispenser (FRD, Aurora Discovery, San Diego, CA) and incubated the assay plates at room temperature for 30min. The luminescence signal was quantified using a ViewLux plate reader (Perkin Elmer, Shelton, CT).
% is set by controls: 0 for no effect and ±100 for the full control effect; potency is the fitted concentration of half-maximal effect.

Sequence of Nuclear receptor subfamily 1 group I member 2 (Homo sapiens) (O75469 whole entry, looked up): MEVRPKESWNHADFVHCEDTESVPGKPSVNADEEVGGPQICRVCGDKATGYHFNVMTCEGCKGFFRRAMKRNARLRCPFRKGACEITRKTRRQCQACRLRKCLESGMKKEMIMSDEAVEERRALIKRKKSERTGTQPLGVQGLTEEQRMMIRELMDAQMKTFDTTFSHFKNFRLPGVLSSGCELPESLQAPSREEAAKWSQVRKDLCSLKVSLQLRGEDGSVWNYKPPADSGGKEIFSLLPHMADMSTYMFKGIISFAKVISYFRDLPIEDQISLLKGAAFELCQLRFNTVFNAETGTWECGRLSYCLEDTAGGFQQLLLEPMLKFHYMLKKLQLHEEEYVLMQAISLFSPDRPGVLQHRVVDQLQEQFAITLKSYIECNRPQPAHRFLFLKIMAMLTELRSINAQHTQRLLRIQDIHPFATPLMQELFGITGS

| SMILES | activation | Potency |
| --- | --- | --- |
| COc1ccc(S(=O)(=O)Nc2nnc(CC(C)C)s2)cc1 | -4.77% [at 42.5 µM] |  |
| CN1CCN(N)CC1 | -2.33% [at 42.5 µM] |  |
| CN1[C@@H]2CC[C@H]1CC(OC(=O)c1c[nH]c3ccccc13)C2 (stereo not given in full) | 2.07% [at 42.5 µM] |  |
| Cc1ccc([N+](=O)[O-])c(N)c1 |  | 66.9 µM (active) |
| COc1ccccc1N1CCN(CCCNc2cc(=O)n(C)c(=O)n2C)CC1 | -1.18% [at 42.5 µM] |  |
| CC1=C2[C@H](/C=C(\C)C(=O)O)CC[C@@H](C)[C@H]2CC1 |  | 56.5 µM (active) |
| CC(C)CCCCCCc1ccc(OCCOCCO)cc1 |  | 97.2 µM (active) |
| C[C@]12C(=O)OC(=O)[C@H]1[C@H]1C=C[C@@H]2C1 | 14.2% |  |
| Cc1onc(-c2ccccc2)c1C(=O)Cl | -4.65% [at 42.5 µM] |  |
| CCOC(=O)[C@H](CCc1ccccc1)N[C@@H](C)C(=O)N1Cc2cc(OC)c(OC)cc2C[C@H]1C(=O)O | 11.1% [at 42.5 µM] |  |
| CCCOc1ccc2c(c1)CC[C@@H]1[C@@H]2CC[C@]2(C)C(OC)CC[C@@H]12 (stereo not given in full) | 20.8% [at 42.5 µM] |  |
| NS(=O)(=O)c1cc(-c2nn[nH]n2)c(NCc2cccs2)cc1Cl |  | 13.3 µM (active) |
| CC1=C(CC(=O)O)c2cc(F)ccc2/C1=C\c1ccc(S(C)(=O)=O)cc1 | -5.01% [at 42.5 µM] |  |
| Clc1cccc(-c2cc(Cl)cc(Cl)c2)c1 |  | 59 µM (active) |
| CC1(C)S[C@@H]2[C@H](NC(=O)C(C(=O)O)c3ccccc3)C(=O)N2[C@H]1C(=O)O (stereo not given in full) | 1.13% [at 42.5 µM] |  |
| CCC(=O)Nc1ccc(O)cc1 | -4.52% [at 42.5 µM] |  |
| C/C(=N\O)[C@@H](C)NCC(C)(C)CN[C@H](C)/C(C)=N/O | -6.88% [at 42.5 µM] |  |
| CC(C)Nc1nc(N)nc(Cl)n1 | -3.1% |  |
| Cc1ccsc1C(=CCCN1CCC[C@@H](C(=O)O)C1)c1sccc1C | 6.1% [at 42.5 µM] |  |
| OCCN1CCN(CCO)CC1 | 6.05% |  |

| SMILES | activation | Potency |
| --- | --- | --- |
| OCCN(CCO)CCN(CCO)CCO | 14.4% |  |
| CC(C)c1ccccc1 | -12.5% |  |
| Cc1c(C(=O)NCCO)[n+](=O)c2ccccc2n1[O-] | 21.7% [at 42.5 µM] |  |
| CCOC(=O)c1ccccc1O | -6.84% [at 42.5 µM] |  |
| O=S(=O)(O)C(F)(F)F | 20.9% |  |
| CC1(C)O[C@@H]2C[C@H]3[C@@H]4CCC5=CC(=O)CC[C@]5(C)[C@@]4(F)[C@@H](O)C[C@]3(C)[C@]2(C(=O)CCl)O1 |  | 9.44 µM (active) |
| FC(F)(F)C(Cl)(Cl)Cl | 8.32% |  |
| O=C(O)[C@@H]1CSCN1 | -7.91% [at 42.5 µM] |  |
| CCOC(=O)C(Br)c1ccccc1 (stereo not given) | 14.7% |  |
| O=C1C=CC(=O)O1 | 21.4% |  |
| O=C(CCCl)NCc1ccccc1 | 1.78% [at 42.5 µM] |  |
| CC1=NN(c2cc(Cl)c(S(=O)(=O)O)cc2Cl)C(=O)C1N=Nc1ccc(S(=O)(=O)O)cc1 (stereo not given) | 11% |  |
| CC(=O)Oc1cc(C(C)C)c(OCCN(C)C)cc1C | -5.28% [at 42.5 µM] |  |
| CCCCNC(=S)NCCCC |  | 34.4 µM (active) |
| Cc1cc(NS(=O)(=O)c2ccc(N)cc2)nc(C)n1 | -3.99% [at 42.5 µM] |  |
| CCN[C@H]1CN(CCCOC)S(=O)(=O)c2sc(S(N)(=O)=O)cc21 | -4.62% [at 42.5 µM] |  |
| CN1CCN(c2c(F)cc3c(=O)c(C(=O)O)cn4c3c2SCC4)CC1 | -3.11% [at 42.5 µM] |  |
| O=[N+]([O-])c1nccn1CO[C@@H](CO)[C@H](O)CO | -7.62% [at 42.5 µM] |  |
| CCc1cc(Cl)c(OC)c(C(=O)NC[C@@H]2CCCN2CC)c1O |  | 7.5 µM (active) |
| ICCc1ccccc1 |  | 59.9 µM (active) |

— PubChem BioAssay (Tox21)
